High-throughput results as filed in PubChem.
MPTP block = permeability transition pore inhibition; AID 602449; inhibition, % at 10 µM; 360,000 tested, 1.4% active; isolated mouse mitochondria, Ca2+ swelling absorbance, 30 min;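 active = inhibition of 50% or more, scaled per plate between neutral and stimulator controls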
GRIN3A LBD mod = modulates the human NR3A ligand-binding domain | NR3A LBD differential scanning fluorimetry, Tm shift; 0% = protein alone, 100% = glycine-bound protein | Tm shift relative to glycine control, % at 25 µM | 340,000 tested, 2.5% active;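 active = melting temperature shift of at least 10% of the positive control shift, at one fixed dose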
Gli-Sufu block = blocks Gli-Sufu signaling in a luciferase reporter | 340,000 tested, 0.74% active | Sufu-KO-LIGHT fibroblasts, Gli luciferase reporter luminescence | inhibition, % at 5 µM;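 active = inhibition above about 55%, limit read from the data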
Mdm2-MdmX inh = human Mdm2/MdmX binding inhibition; SaOS-2 split-luciferase Mdm2/MdmX complementation, luminescence; 330,000 tested, 3% active; inhibition, % at 8 µM; AID 485346;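 active = inhibition of at least 50% at 8 µM in the primary screen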
Target sequence (O15151 whole entry, looked up): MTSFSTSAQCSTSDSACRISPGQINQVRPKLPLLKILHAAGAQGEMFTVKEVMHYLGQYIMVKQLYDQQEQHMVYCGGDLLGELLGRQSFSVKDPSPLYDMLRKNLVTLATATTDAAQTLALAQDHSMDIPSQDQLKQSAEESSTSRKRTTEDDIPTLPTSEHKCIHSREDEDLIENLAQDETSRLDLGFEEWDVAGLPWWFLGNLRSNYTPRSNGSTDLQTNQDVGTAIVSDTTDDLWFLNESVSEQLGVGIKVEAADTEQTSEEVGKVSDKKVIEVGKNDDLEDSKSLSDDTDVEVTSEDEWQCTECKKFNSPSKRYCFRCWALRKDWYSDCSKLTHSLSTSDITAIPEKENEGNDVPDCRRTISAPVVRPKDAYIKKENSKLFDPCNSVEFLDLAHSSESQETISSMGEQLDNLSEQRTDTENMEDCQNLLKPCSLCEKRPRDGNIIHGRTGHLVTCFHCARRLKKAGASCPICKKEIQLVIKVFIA
Target sequence (Q00987 whole entry, looked up): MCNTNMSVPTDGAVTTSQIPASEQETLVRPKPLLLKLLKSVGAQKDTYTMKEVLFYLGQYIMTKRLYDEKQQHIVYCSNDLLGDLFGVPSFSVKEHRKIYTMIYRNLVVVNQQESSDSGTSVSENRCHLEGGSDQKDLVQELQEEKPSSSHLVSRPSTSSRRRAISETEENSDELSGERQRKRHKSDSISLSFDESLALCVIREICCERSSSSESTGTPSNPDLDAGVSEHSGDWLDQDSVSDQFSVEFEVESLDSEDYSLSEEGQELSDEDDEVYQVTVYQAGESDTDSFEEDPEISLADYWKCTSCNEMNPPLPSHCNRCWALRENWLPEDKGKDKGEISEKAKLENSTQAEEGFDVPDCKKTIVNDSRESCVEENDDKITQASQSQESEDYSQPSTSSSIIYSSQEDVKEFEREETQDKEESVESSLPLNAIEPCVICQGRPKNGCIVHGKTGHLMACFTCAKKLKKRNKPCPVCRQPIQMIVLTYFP
Beta cell apopt = beta cell apoptosis inhibition; INS-1E cytokine-induced death, ATP luminescence, 48 h; percent of positive-control rescue, neutral wells zero; protection from apoptosis, % (test concentration not listed); 300,000 tested, 0.8% active;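 active = Every replicate reaches about 75%, or at least half do and their mean reaches it too, limit read from the data; inconclusive = At least half of replicates reach the limit but their mean does not; inactive = Under half of replicates reach the limit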;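 also: higher means more ATP so stronger rescue from cytokine killing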
CSC inhib = cancer stem cell inhibition; cancer stem cell-like cells viability, luminescence; inhibition, % at 7.5 µM; 300,000 tested, 1.1% active; in the data active = inhibition above about 75%; inconclusive = no clear call, values can overlap the other calls; tested in HMLE shEcad cells
Numbers stand for hits. Shown are actives, neighbours in structure and some others; about 6.6% of the full set was active somewhere.

For Cc1cc(C)cc(N2C(=O)c3nccnc3C2=O)c1 the results were MPTP block inactive, GRIN3A LBD mod 14.4, Gli-Sufu block inactive, Mdm2-MdmX inh inactive, Beta cell apopt inactive and CSC inhib inactive.
For CCN1CCN(CCNC(=O)c2ccc(CS(=O)c3ccc(Br)cc3)o2)CC1 (stereo unspecified) the results were MPTP block inactive, GRIN3A LBD mod inactive, Gli-Sufu block inactive, Mdm2-MdmX inh inactive, Beta cell apopt inactive and CSC inhib inactive.
CN(C(=O)Cc1noc2ccccc12)c1ccccc1 was read as MPTP block inactive, GRIN3A LBD mod 12, Gli-Sufu block inactive and Mdm2-MdmX inh inactive.
For CCCCCCCCCCCCN1[C@@H](CC(=O)O)c2cc(C(F)(F)F)ccc2S1(=O)=O the results were MPTP block inactive, GRIN3A LBD mod inactive, Gli-Sufu block inactive, Mdm2-MdmX inh inactive, Beta cell apopt inactive and CSC inhib 104.
CC(C)(C)c1ccc(-c2noc(CCC(=O)NCC3CCCO3)n2)cc1 (stereo unspecified) was read as MPTP block inactive, GRIN3A LBD mod inactive, Gli-Sufu block 73, Mdm2-MdmX inh inactive, Beta cell apopt inactive and CSC inhib inactive.
Screening COc1cc(/C=C2\C(=N)N3N=C(C)SC3=NC2=O)cc(Cl)c1OCCOc1ccc(NC(C)=O)cc1 returned MPTP block inactive, GRIN3A LBD mod inactive, Gli-Sufu block inactive, Mdm2-MdmX inh inactive, Beta cell apopt inactive and CSC inhib inactive.
`Cc1[nH]c2ccccc2c1SCC(=O)NNC(=O)Nc1ccc(OC(F)(F)F)cc1` gave MPTP block inactive, GRIN3A LBD mod 12, Gli-Sufu block inactive, Mdm2-MdmX inh inactive, Beta cell apopt inactive and CSC inhib inactive.
Cc1ccc(OCC(O)CN2C(=O)NC(C)(C)C2=O)c(C)c1 (stereo unspecified) was read as MPTP block inactive, GRIN3A LBD mod inactive, Gli-Sufu block inactive, Mdm2-MdmX inh inactive, Beta cell apopt inactive and CSC inhib inactive.
For CC(=O)c1cccc(CN2CCCC(C(=O)Nc3cccc(-n4cccn4)c3)C2)c1 (stereo unspecified) the results were MPTP block inactive, GRIN3A LBD mod 10, Gli-Sufu block inactive, Mdm2-MdmX inh inactive, Beta cell apopt inactive and CSC inhib inactive.
`Cc1cccc(C2=NN(c3ccccc3)[C@@H](C(=O)N3CCOC3=O)[C@@H]2c2ccc(Cl)cc2)c1` gave MPTP block inactive, GRIN3A LBD mod 10.6, Gli-Sufu block inactive and Mdm2-MdmX inh inactive.
Screening N#Cc1c(NC(=O)c2nc3ncccn3n2)sc2c1CCCCC2 returned MPTP block inactive, GRIN3A LBD mod 18.3, Gli-Sufu block inactive, Mdm2-MdmX inh inactive, Beta cell apopt inactive and CSC inhib inactive.
Screening COC(=O)c1c(NC(=O)C(C)C)sc(C(=O)N2CCOCC2)c1C returned MPTP block inactive, GRIN3A LBD mod inactive, Gli-Sufu block inactive, Mdm2-MdmX inh inactive, Beta cell apopt inactive and CSC inhib inactive.
Screening COc1ccc(CCN2CC(C(=O)NCCc3ncccc3C)CCC2=O)cc1 (stereo unspecified) returned MPTP block inactive.
Screening Cc1ccc2c(CN3CCN(c4ccc(Cl)c(Cl)c4)CC3)cc(=O)oc2c1 returned MPTP block inactive.
For COc1ccc(C(=O)N/N=C2/SCC(=O)N2Cc2ccc3c(c2)OCO3)cc1OC the results were MPTP block inactive, GRIN3A LBD mod 11, Gli-Sufu block inactive, Mdm2-MdmX inh inactive, Beta cell apopt inactive and CSC inhib inactive.
COc1ccccc1-n1c(-c2ccccc2)c[nH]c1=S was read as MPTP block inactive, GRIN3A LBD mod inactive and Gli-Sufu block inactive.
For CCOc1ccccc1NC(=O)c1nnn(CC(=O)Nc2cc(C)cc(C)c2)c1N the results were MPTP block inactive, GRIN3A LBD mod 13, Gli-Sufu block inactive, Mdm2-MdmX inh inactive, Beta cell apopt inactive and CSC inhib inactive.
Screening O=C(CSc1nc2ccccc2c(=O)n1-c1ccccc1)N/N=C/C=C/c1ccccc1[N+](=O)[O-] returned MPTP block inactive, GRIN3A LBD mod inactive, Gli-Sufu block inactive, Mdm2-MdmX inh inactive, Beta cell apopt inactive and CSC inhib 78.
COc1ccc2c(c1)O[C@@H](c1cccc(C(F)(F)F)c1)[C@H](OC(=O)NCCc1ccc(OC)c(OC)c1)C2=O was read as Mdm2-MdmX inh inactive, Beta cell apopt inactive and CSC inhib inactive.
`Nc1n[nH]c(N)c1N=Nc1cccc(C(F)(F)F)c1` gave MPTP block inactive, GRIN3A LBD mod 20.1, Gli-Sufu block inactive, Mdm2-MdmX inh inactive, Beta cell apopt inactive and CSC inhib inactive.
`COC(=O)c1sccc1NC(=O)c1cccnc1` gave MPTP block inactive, GRIN3A LBD mod 669.0, Gli-Sufu block inactive, Mdm2-MdmX inh inactive, Beta cell apopt inactive and CSC inhib inactive.
Screening Cc1cccc(NC(=O)c2ccc(COc3ccc(Cl)cc3Cl)o2)n1 returned MPTP block inactive, GRIN3A LBD mod inactive, Gli-Sufu block inactive, Mdm2-MdmX inh inactive, Beta cell apopt inactive and CSC inhib 104.
`COc1ccc(OC)c(NC(=O)c2cc(-c3cc(C)c(C)cc3O)n[nH]2)c1` gave MPTP block inactive, GRIN3A LBD mod 41, Mdm2-MdmX inh inactive, Beta cell apopt inactive and CSC inhib inactive.
C/C(=N\Nc1ccc(Cl)c(C(=O)O)c1)c1ccc(N2CCOCC2)cc1 was read as MPTP block inactive, GRIN3A LBD mod inactive, Gli-Sufu block inactive, Mdm2-MdmX inh inactive, Beta cell apopt inactive and CSC inhib inactive.
`CCOC(=O)/C=C/C(=O)OCC(=O)Nc1ccc(C)cc1` gave MPTP block inactive, GRIN3A LBD mod inactive, Gli-Sufu block inactive, Mdm2-MdmX inh inactive and Beta cell apopt inactive.
For CN(Cc1cc([N+](=O)[O-])c2cccnc2c1O)C1CCCCC1 the results were Mdm2-MdmX inh inactive, Beta cell apopt inactive and CSC inhib inactive.
Screening CCN(CC)C(=O)C1CCCN(C(=S)Nc2cccc3ccccc23)C1 (stereo unspecified) returned MPTP block inactive, GRIN3A LBD mod inactive, Gli-Sufu block inactive, Mdm2-MdmX inh inactive, Beta cell apopt 85.3 and CSC inhib inactive.
Screening CCOC(=O)[C@]12CCCC=C1N(Cc1cccc3ccccc13)C(=O)[C@H](CC(=O)NCc1ccc(OC)c(OC)c1)C2 returned MPTP block inactive.
For C=Cn1cc[n+](CC(=O)c2ccc(OC)cc2)c1 the results were MPTP block inactive, GRIN3A LBD mod inactive, Gli-Sufu block inactive, Mdm2-MdmX inh inactive, Beta cell apopt inactive and CSC inhib inactive.
Cc1cccc(N2CCc3c2nc2ccc(Br)cc2c3N)c1 was read as MPTP block inactive, GRIN3A LBD mod 37.3, Gli-Sufu block inactive, Mdm2-MdmX inh inactive, Beta cell apopt inactive and CSC inhib inactive.
`CNCc1ccccc1Sc1ccc(O)c(O)c1` gave MPTP block inactive, GRIN3A LBD mod inactive, Gli-Sufu block inactive, Beta cell apopt inactive and CSC inhib 85.
